The list is not random: actives were taken first. Their share in the collection is about 4.7%.
PfHsp90 set2 – growth inhibition of PfHsp90-expressing yeast, primary screen, antimalarial PfHsp90 inhibitor project, S. cerevisiae, BacTiter-Glo luminescence, single point, set 2; BacTiter-Glo ATP, 48 h; yeast lacking PDR1 and PDR3 efflux regulators; inhibition, % at 9.4 µM; 0.32% of 310,000 active; AID 504621, 2011;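 active = every replicate shows inhibition above about 80%, whatever the replicate mean, limit read from the data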
TIM10 inh – growth inhibitors of isogenic TIM10 control yeast, primary screen, counter-screen for tim10-1 yeast inhibitor project, luminescence, uHTS. 1.4% of 330,000 active. AID 463195, 2010. inhibition, % at 10 µM. S. cerevisiae TIM10 strain growth, BacTiter-Glo luminescence, 24 h;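 active = inhibition of 40% or more at the single tested concentration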;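 also: wild-type TIM10 isogenic control strain grown at permissive 25 °C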
SKKanGAS inh – S. pyogenes SKKanGAS growth inhibitors in kanamycin, primary screen, streptokinase expression inhibitor project, SKKanGAS strain, BacTiter-Glo luminescence | inhibition, % at 7.5 µM | 1.3% of 300,000 active | 6 h | AID 1662, 2009;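 active = mean replicate score, as percent of positive control median, at least 50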;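 also: strain carries kanamycin resistance gene driven by streptokinase promoter and grows in 40 µg/ml kanamycin; loss of luminescence reflects streptokinase promoter inhibition or plain growth inhibition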
ATG4B inh – ATG4B protease inhibitors, primary screen, biochemical, fluorescence, uHTS. ATG4B cleavage of LC3-PLA2, NBD-HPC fluorescence, 1 h. inhibition, % at 8.33 µM. 0.51% of 340,000 active; in the data active = inhibition above about 40%
Target sequence (Q9Y4P1 whole entry, looked up): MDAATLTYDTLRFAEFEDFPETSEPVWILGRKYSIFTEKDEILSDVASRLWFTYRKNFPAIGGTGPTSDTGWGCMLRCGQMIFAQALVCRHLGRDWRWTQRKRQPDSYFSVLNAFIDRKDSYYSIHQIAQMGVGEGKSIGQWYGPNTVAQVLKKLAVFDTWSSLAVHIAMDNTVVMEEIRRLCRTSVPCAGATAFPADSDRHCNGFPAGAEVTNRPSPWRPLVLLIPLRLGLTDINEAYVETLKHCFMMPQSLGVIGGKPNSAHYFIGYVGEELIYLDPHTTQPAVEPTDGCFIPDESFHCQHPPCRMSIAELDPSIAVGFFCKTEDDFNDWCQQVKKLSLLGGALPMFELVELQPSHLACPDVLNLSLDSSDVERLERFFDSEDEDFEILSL
tim23-1 inh – growth inhibitors of tim23-1 mutant yeast, primary screen, luminescence, uHTS; S. cerevisiae tim23-1 growth, BacTiter-Glo luminescence, 24 h; inhibition, % at 20 µM; 1.3% of 330,000 active;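 active = growth inhibition of the mutant yeast at or above 50%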;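 also: temperature-sensitive mutant grown at 25 °C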
tim10-1 inh – growth inhibitors of tim10-1 mutant yeast, primary screen, luminescence, uHTS. S. cerevisiae tim10-1 ts strain growth, BacTiter-Glo, 24 h. 2.2% of 330,000 active. inhibition, % at 20 µM;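 active = inhibition of at least 40%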;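 also: mutant grown at 25 °C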
tim10-1 confirm – growth inhibitors of tim10-1 mutant yeast, confirmation, single concentration, luminescence, S. cerevisiae. shares compounds with tim10-1 inh. S. cerevisiae tim10-1 ts strain growth, BacTiter-Glo, 24 h. inhibition, % at 20 µM. 56% of 7,400 active;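 active = inhibition of yeast growth at or above a set limit in either of two repeat tests at 20 µM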;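 also: tim10-1 mutant grown at permissive 25 °C to find synthetic lethal compounds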
Of the large screens only hits and unclear results are named; the others gave an inactive call (follow-up assays come after a bar, where shown).

NC(=O)COC(=O)c1ccc(Cl)c(S(=O)(=O)N(Cc2ccccc2)c2ccc(Cl)cc2)c1	tim10-1 inh 41.5 | tim10-1 confirm 32.2
O=C(NC(=S)NNC(=O)c1ccco1)c1ccc(Br)cc1	SKKanGAS inh 55, tim10-1 inh 41 | tim10-1 confirm inactive
O=C(Nc1nccs1)c1ccc(Br)c(S(=O)(=O)N2CCOCC2)c1	tim10-1 inh 47.8 | tim10-1 confirm 32.3
CN(C(=S)NC1CCCCC1)C1(c2ccccc2Cl)CCCCC1=O (stereo not given)	tim10-1 inh 46 | tim10-1 confirm 35
COc1cc(CN2CC(=O)N(c3cccc(Cl)c3C)C2=S)cc(OC)c1OC	none
OCCNc1ncnc2c1sc1nc(N3CCOCC3)c3c(c12)CCC3	tim10-1 inh 49 | tim10-1 confirm inactive
O=C(Oc1cccc2cccnc12)c1cccc(N2C(=O)C3C4CCC(C4)C3C2=O)c1 (stereo not given)	none (no result: PfHsp90 set2)
CCN(Cc1ccccc1)C(=O)CCc1nnc(CCCc2ccccc2)o1	none
CC1CCN(S(=O)(=O)c2ccc(NC(=O)Cc3cccs3)cc2)CC1	tim10-1 inh 54 (no result: PfHsp90 set2) | tim10-1 confirm 36
CC(NC(N)=O)C(=O)OCc1ccc(Cl)cc1Cl (stereo not given)	none
Cc1cc(NC(=S)Nc2ccccc2)ccc1Br	tim10-1 inh 41 | tim10-1 confirm inactive
CCOC(=S)N/C(=N\S(=O)(=O)c1ccccc1)c1ccccc1	none
Cc1ccc(CN2C(=O)[C@@H]3Cc4c([nH]c5ccccc45)C(C)(C)N3C2=O)cc1	none
COc1cccc(C(=O)NCC2(c3ccccc3)CCCC2)c1	none
CC1=NN(C(N)=S)C(=O)C1N=Nc1ccc(S(N)(=O)=O)cc1 (stereo not given)	none
CC1(C)CC(NC(=O)c2cc(COc3cccc(C(F)(F)F)c3)on2)CCO1 (stereo not given)	tim10-1 inh 47.7 | tim10-1 confirm inactive
S=C(Nc1ccc(Oc2ccccc2)cc1)NC1CCCCCC1	none (no result: TIM10 inh, tim23-1 inh, tim10-1 inh)
O=C1[C@@H]2[C@@H]3C[C@@H]([C@H]4ON=C(c5ccc(Cl)cc5Cl)[C@@H]34)[C@@H]2C(=O)N1C1CCCCC1	tim10-1 inh 52.0 | tim10-1 confirm 33.6
CC1CCN(C(=O)CCc2ccc(Oc3cc([N+](=O)[O-])cc([N+](=O)[O-])c3)cc2)CC1	tim10-1 inh 51 | tim10-1 confirm 41
CCCN1C(=O)S/C(=C/c2ccc(N3CCOCC3)o2)C1=O	tim10-1 inh 41 | tim10-1 confirm 38
Cc1ccc(S(=O)(=O)N(C(=O)c2ccncc2)c2ccc(OC(=O)c3ccncc3)c3ccccc23)c(C)c1	tim10-1 inh 48 | tim10-1 confirm 32
CC(C)Cc1ccc([C@H](C)C(=O)O)cc1	none
COc1cc(/C=N/N2C(=O)CSC2=S)ccc1O	none
CC(=O)c1ccc(Nc2nc(C)cc(C)n2)cc1	none
COc1ccc2nc(C)cc(SCC(=O)NNC(=O)COc3cccc4ccccc34)c2c1	none
CC1CCN(S(=O)(=O)c2cccc(C(=O)Nc3nccs3)c2)CC1	tim10-1 inh 47.7 | tim10-1 confirm 34.6
COc1ccc2oc(=O)c(N3C(=O)c4ccccc4C3=O)cc2c1	none
Cc1ccc(C(=O)ONc2ccc(N=NC(=O)c3ccccc3O)cc2)cc1	tim10-1 inh 43.4 | tim10-1 confirm inactive
